This is a sample that favours compounds with a hit; in the whole collection about 32% have one here.
PostGolgi yeast: phenotypic screen on post-Golgi transport, primary screen | post-Golgi transport phenotypic cell assay | inhibition, % at 10 µM | 0.9% of 98,000 active | AID 739, 2007;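 note: yeast cells grown in 1536-well plates; yeast grown about 18 h at 30C before absorbance read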
PostGolgi ctrl: growth inhibition of yeast control strain, primary screen, counter-screen for post-Golgi transport modulator project | 5% of 98,000 active | efflux-deficient yeast background strain, growth absorbance A615, 16 h | inhibition, % at 10 µM
CYP2C19 act: human CYP2C19 activators, primary screen, biochemical, luminescence; recombinant CYP2C19, luciferin-H EGE luminescence; hits give high values; 0 = fully inhibited enzyme, 1 = untreated enzyme; activation factor at 5 µM; 96,000 tested, under 10 active; AID 1025, 2008;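 active = activation factor of at least 2 at 5 µM in the primary screen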;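 note: 0 = wells with 2.5 mM tranylcypromine and 1 = vehicle-only wells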
Target sequence (P33261 whole entry, looked up): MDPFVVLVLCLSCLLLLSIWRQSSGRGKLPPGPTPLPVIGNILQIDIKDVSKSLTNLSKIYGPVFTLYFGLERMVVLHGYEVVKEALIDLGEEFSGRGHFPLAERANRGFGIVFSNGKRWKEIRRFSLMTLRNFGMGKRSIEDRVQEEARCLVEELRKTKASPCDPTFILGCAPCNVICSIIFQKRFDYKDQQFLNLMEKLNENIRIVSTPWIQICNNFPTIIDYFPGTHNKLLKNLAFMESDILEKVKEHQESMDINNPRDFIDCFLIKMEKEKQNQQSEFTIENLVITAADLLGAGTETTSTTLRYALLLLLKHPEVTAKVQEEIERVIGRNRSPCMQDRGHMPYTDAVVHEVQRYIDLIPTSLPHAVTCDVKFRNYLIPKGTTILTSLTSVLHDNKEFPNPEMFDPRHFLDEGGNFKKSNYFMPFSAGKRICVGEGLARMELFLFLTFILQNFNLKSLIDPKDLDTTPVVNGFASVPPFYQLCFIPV
CYP2C9 inhib: blockers of cytochrome P450 2C9 activity – biochemical, luminescence, ADME assay, primary screen; P11712; inhibition, % at 5 µM; 20% of 96,000 active; CYP2C9 Supersomes, luciferin-H conversion;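 active = blocking of liver enzyme CYP2C9 beyond about 50% at 5 µM, limit read from the data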
CYP2C19 inhib: blockers of cytochrome P450 2C19 activity – biochemical, luminescence, ADME assay, primary screen | CYP2C19 Supersomes, luciferin-H EGE luminescence, 30 min | inhibition, % at 5 µM | 21% of 96,000 active;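 active = CYP2C19 inhibition above a set limit at 5 µM in the primary screen, cut at about 50% in these data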;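 note: plate controls were negative control wells for no effect and 2.5 mM tranylcypromine positive control for full effect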
CYP2C9 activ: human CYP2C9 activators, primary screen, biochemical, luminescence; recombinant CYP2C9, luciferin-H conversion; hits give high values; factor 1 = untreated enzyme, 0 = blocked; activation factor at 5 µM; 1.4% of 96,000 active; Cytochrome P450 2C9 (Homo sapiens), P11712;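 active = activation factor of 2 or more for CYP2C9 at a 5 µM dose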;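 note: 0 = sulfaphenazole-blocked wells and 1 = vehicle-only wells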
* = called active by the depositor. Cut-off read from the data, not from the text of the source, unless noted: active = inhibition above about 30%; inactive = the rest.

Screening O=C1CCCc2c1nc(-c1ccco1)n2O returned PostGolgi yeast 10, PostGolgi ctrl -3, CYP2C19 act 0.9, CYP2C9 inhib 16, CYP2C19 inhib 15 and CYP2C9 activ 0.8.
Cc1ccc(NS(=O)(=O)c2cc(C(=O)NCc3ccccn3)ccc2Cl)cc1 was read as PostGolgi yeast 0, PostGolgi ctrl 10, CYP2C19 act 0.3, CYP2C9 inhib 55*, CYP2C19 inhib 73* and CYP2C9 activ 0.5.
`FCCCOc1ccc(-c2ccnc(-c3ccccc3)n2)cc1` gave PostGolgi yeast -4, PostGolgi ctrl 2, CYP2C19 act 1.2, CYP2C9 inhib -10, CYP2C19 inhib -18 and CYP2C9 activ 1.1.
`O=C(c1ccccc1)c1coc2ccc(O)c(CN3CCOCC3)c12` gave PostGolgi yeast 0, PostGolgi ctrl 0, CYP2C19 act 0, CYP2C9 inhib 56*, CYP2C19 inhib 96* and CYP2C9 activ 0.4.
`CC(C)(C)n1nnnc1C(c1ccc(F)cc1)N(Cc1ccc(F)cc1)Cc1ccco1` (configuration not stated) gave PostGolgi yeast -9, PostGolgi ctrl 20, CYP2C19 act 0.6, CYP2C9 inhib 65*, CYP2C19 inhib 37 and CYP2C9 activ 0.3.
Screening COc1ccc(NC(C)C(=O)Nc2ccc(C(C)(C)C)cc2)cc1Cl (configuration not stated) returned PostGolgi yeast -5, PostGolgi ctrl 34*, CYP2C19 act 0.1, CYP2C9 inhib 90*, CYP2C19 inhib 94* and CYP2C9 activ 0.1.
`COc1ccc(C2C(C#N)=C(N)Oc3cc(C)[nH]c(=O)c32)c(OC)c1OC` (configuration not stated) gave PostGolgi yeast 2, PostGolgi ctrl 5, CYP2C19 act 1, CYP2C9 inhib 10, CYP2C19 inhib 2 and CYP2C9 activ 0.9.
CN(C)S(=O)(=O)N1CCN(CC(O)COc2ccc3cc(Br)ccc3c2)CC1 (configuration not stated) was read as PostGolgi yeast 7, PostGolgi ctrl 41*, CYP2C19 act 0.5, CYP2C9 inhib 58*, CYP2C19 inhib 48 and CYP2C9 activ 0.4.
For COc1ccc(CN(C(=O)Cc2cccs2)C(C(=O)NC2CCCC2)c2ccncc2)cc1 (configuration not stated) the results were PostGolgi yeast 38*, PostGolgi ctrl 2, CYP2C19 act 0.2, CYP2C9 inhib 67*, CYP2C19 inhib 80* and CYP2C9 activ 0.3.
Screening COc1cccc(NC(=O)c2oc3ccccc3c2NC(=O)C2CC2)c1 returned PostGolgi yeast 8, PostGolgi ctrl 11, CYP2C19 act 0.8, CYP2C9 inhib 29, CYP2C19 inhib 23 and CYP2C9 activ 0.7.
Screening CCn1c(SCC(=O)N2CCCCC2)nc2c(c1=O)SC(C)C2 (configuration not stated) returned PostGolgi yeast 0, PostGolgi ctrl 1, CYP2C19 act 0.7, CYP2C9 inhib 69*, CYP2C19 inhib 25 and CYP2C9 activ 0.3.
For COc1ccc(Cl)cc1NC(=O)CS(=O)(=O)c1cccc2nsnc12 the results were PostGolgi yeast 3, PostGolgi ctrl 4, CYP2C19 act 1, CYP2C9 inhib -77, CYP2C19 inhib 5 and CYP2C9 activ 1.8.
Screening COc1cccc(C2CC(c3ccccc3Cl)n3nnnc3N2)c1 (configuration not stated) returned PostGolgi yeast -10, PostGolgi ctrl 1, CYP2C19 act 0, CYP2C9 inhib 89*, CYP2C19 inhib 100* and CYP2C9 activ 0.1.
`C=CCN=C(NC#N)SCc1ccccc1Cl` gave PostGolgi yeast 1, PostGolgi ctrl -6, CYP2C19 act 0.1, CYP2C9 inhib 20, CYP2C19 inhib 89* and CYP2C9 activ 0.8.
O=C1OCCC1Sc1nnc(-c2ccco2)o1 (configuration not stated) was read as PostGolgi yeast 0 and PostGolgi ctrl -6.
Screening Cc1ccc(N2CCN(C(=S)c3ccc(N(C)C)cc3)CC2)cc1 returned PostGolgi yeast -1, PostGolgi ctrl 12, CYP2C19 act 0.2, CYP2C9 inhib 77*, CYP2C19 inhib 83* and CYP2C9 activ 0.2.
`COc1cc2c(cc1OC)C1=NC(=O)CN1C(SCc1ccccc1C)=N2` gave PostGolgi yeast 4, PostGolgi ctrl 8, CYP2C19 act 1, CYP2C9 inhib -6, CYP2C19 inhib -4 and CYP2C9 activ 1.1.
Screening C/C(=N/NS(=O)(=O)c1ccc(Cl)cc1)c1cccc(O)c1 returned PostGolgi yeast 1, PostGolgi ctrl 4, CYP2C19 act 0.8, CYP2C9 inhib 23, CYP2C19 inhib 22 and CYP2C9 activ 0.8.
O=c1c(-c2nnc(SCc3ccc(Cl)cc3Cl)o2)cccn1Cc1ccccc1 was read as PostGolgi yeast -1, PostGolgi ctrl 66*, CYP2C19 act 0.2, CYP2C9 inhib 66*, CYP2C19 inhib 76* and CYP2C9 activ 0.3.
`Cc1ccc2nc3c(nc2c1)-c1ccccc1C3=O` gave PostGolgi yeast 4, PostGolgi ctrl 17, CYP2C19 act 1.1, CYP2C9 inhib 4, CYP2C19 inhib -7 and CYP2C9 activ 1.
CCOC(=O)NC(c1cccc(Cl)c1)C1CCCCCC1=O (configuration not stated) was read as PostGolgi yeast -5, PostGolgi ctrl 4, CYP2C19 act 0, CYP2C9 inhib 56*, CYP2C19 inhib 97* and CYP2C9 activ 0.4.
`Clc1ccc(-c2nnc(Sc3nc4ccccc4o3)c3ccccc23)cc1` gave PostGolgi yeast -8 and PostGolgi ctrl 57*.
`Cc1c(C#N)c2ncn(Cc3ccccn3)c(=O)c2n1-c1ccccc1` gave PostGolgi yeast 5, PostGolgi ctrl 7, CYP2C19 act 1.1, CYP2C9 inhib -5, CYP2C19 inhib -5 and CYP2C9 activ 1.
`CCOC(=O)c1cnc2cc(C)nn2c1-c1ccccc1` gave PostGolgi yeast 4, PostGolgi ctrl 1, CYP2C19 act 1, CYP2C9 inhib 11, CYP2C19 inhib 2 and CYP2C9 activ 0.9.
`Cc1cc(F)ccc1S(=O)(=O)Nc1ccccc1C(=O)Nc1ncn[nH]1` gave PostGolgi yeast 15, PostGolgi ctrl 11, CYP2C19 act 0.1, CYP2C9 inhib 40, CYP2C19 inhib 94* and CYP2C9 activ 0.6.
O=C(CSc1cccc2cccnc12)OCC(=O)c1ccc(Br)cc1 was read as PostGolgi yeast 4, PostGolgi ctrl 9, CYP2C19 act 1, CYP2C9 inhib -81, CYP2C19 inhib -3 and CYP2C9 activ 1.8.
COc1cccc(/C(O)=C2\C(=O)C(=O)N(c3ccccn3)C2c2cccc(OC)c2OC)c1 (configuration not stated) was read as PostGolgi yeast -5, PostGolgi ctrl -2, CYP2C19 act 1.1, CYP2C9 inhib 1, CYP2C19 inhib -14 and CYP2C9 activ 1.
